A549 tox-1: Nrf2 qHTS screen for inhibitors: counterscreen for cytotoxicity; A549 ARE-Fluc cells, CellTiter-Fluor viability, 18-24 h; Potency, µM (doses to about 46 µM), for the others: at the top dose activity change, negative = cytotoxicity, actives largely listed as inhibitors; 390,000 compounds, 0.16% hits; AID 504648, 2011; also: potency is read from the fitted curve at half-maximal effect; % is scaled to controls: 0 for no effect and ±100 for the full control effect
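A549 ARE-Fluc cells in 5% FBS OPTI-MEM, 5000 cells/well, rested 2 h then exposed to compounds in concentration-response for 18-24 h at 37 °C. Viability by CellTiter-Fluor fluorescence (Ex 405/Em 525) after 30 min; luciferase luminescence (BugLite, 15 min, RT) read afterwards.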
Nrf2 ARE act: qHTS of Nrf2 Activators. Potency, µM (top dose mostly 46.1 µM), without a hit: at the highest dose activation, most hits filed as activators. AID 624171, 2012. AREc32 ARE-luciferase reporter (MCF7-derived line), luminescence, 24 h. 410,000 compounds, 0.31% hits; also: potency is read from the fitted curve at half-maximal effect; % of control where 0% means no effect; nearly all actives have a fitted effect of over 65% in size
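AREc32_Fluc, 1000 cells/well, OPTI-MEM + 5% FBS, o/n 37 deg C 5% CO2; 23 nL cpd by pin tool, 24 hr; Steady-Glo 30 min RT, luminescence.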
IL-2 act: qHTS of IL-2 Activators. IL-2 activation reporter assay, cell-based qHTS; stimulated with anti-CD3/CD4/CD28 beads; in transgenic mouse T cells. activation, % (series mostly up to about 46 µM). 360,000 compounds, 0.065% hits. AID 652025, 2013; in the data active = activation above about 50%; inconclusive = mostly about 30% to 49%; also: 0% is about no effect
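EGFP and DsRed fluorescence is measured by plate cytometry in unstimulated transgenic mouse T cells exposed to compound for 60 minutes, then stimulated 18 hours at 37 degrees C with anti-CD3/anti-CD4 beads plus anti-CD28.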
miR-21 act: qHTS Assay for Modulators of miRNAs and/orActivators of miR-21; HeLa miR-21 FLuc reporter, luciferase, 48 h; Potency, µM (doses to about 38.3 µM), for the others: at the top dose activity change, positive = activation, most hits filed as activators; 340,000 tested, under 10 active; AID 2288, 2010;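 also: % of control where 0% means no effect; miR-21 action dims this reporter so a rising signal means less miR-21 action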
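HeLa miR-21-FLuc reporter line, endogenous miR-21; 2000 cells/well in DMEM/10% FBS; compound titration up to ~40uM final, 48 h, 37 degree Celsius; luciferase detection reagent, 15 min lysis, CCD luminescence.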
Nrf2 inh: Nrf2 qHTS screen for inhibitors. A549 ARE-Fluc reporter, luciferase luminescence, 18-24 h. Potency, µM (doses to about 46 µM), for inactives: at the top dose activity change, negative = inhibition, hits mostly inhibitors. 360,000 compounds, 2.1% hits. AID 504444, 2011; also: potency is read from the fitted curve at half-maximal effect; % is scaled to controls: 0 for no effect and ±100 for the full control effect; nearly all actives have a fitted effect of over 60% in size
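Nrf2 activity is the BugLite luminescence, read 15 min after reagent at room temperature, following CellTiter-Fluor cytotoxicity readout (30 min, 37C). Compound titrations were applied for 18-24 h to 5000 A549 ARE_Fluc cells/well in 5% FBS OPTI-MEM.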
ClpP mod: qHTS Assay for Activators of ClpP | ATP-dependent Clp protease proteolytic subunit (Bacillus subtilis (strain 168)), P80244 | AID 651965, 2013 | purified B. subtilis ClpP, FRET peptide cleavage, 20 min | 340,000 compounds, 1.9% hits | Potency, µM (titrated, usually from 57.5 µM), for the others: top-dose activity change, negative = active; active = well fitted falling curve with a large enough effect; inconclusive = small, poorly fitted or top-dose-only effect; inactive = no such curve, though single readings can be large or run the other way; also: potency is read from the fitted curve at half-maximal effect; the source files actives as falling curves though it sought activators and does not explain the sign; nearly all actives have a fitted effect of over 65% in size
Target sequence (P80244 whole entry, looked up): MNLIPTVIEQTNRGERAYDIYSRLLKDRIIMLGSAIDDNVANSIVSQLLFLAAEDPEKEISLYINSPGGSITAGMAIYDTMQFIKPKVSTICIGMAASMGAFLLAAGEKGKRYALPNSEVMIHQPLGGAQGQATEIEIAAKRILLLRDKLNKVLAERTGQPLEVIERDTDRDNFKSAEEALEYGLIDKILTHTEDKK
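ClpP 10 microg/mL final, pH 8 Tris/KCl buffer with BSA, glycerol, Tween-20; compound pinned in; FRET-FV substrate; RT 20 min; Ex320/Em430; ΔFRET vs ADEP 5.8 microM, DMSO, no enzyme.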
FLuc counter 3: Nrf2 qHTS screen for inhibitors: Purified Fluc Biochemical Counterscreen for Hit Validation. shares compounds with Nrf2 inh. purified firefly luciferase, luminescence inhibition. Potency, µM (top dose mostly 57.5 µM), without a hit: at the top dose activity change, negative = inhibition, actives largely listed as inhibitors. 1,400 compounds, 4% hits. AID 720522, 2013; also: potency is read from the fitted curve at half-maximal effect; % is scaled to controls: 0 for no effect and ±100 for the full control effect; nearly all actives have a fitted effect of over 65% in size
Target sequence (P08659 whole entry, looked up): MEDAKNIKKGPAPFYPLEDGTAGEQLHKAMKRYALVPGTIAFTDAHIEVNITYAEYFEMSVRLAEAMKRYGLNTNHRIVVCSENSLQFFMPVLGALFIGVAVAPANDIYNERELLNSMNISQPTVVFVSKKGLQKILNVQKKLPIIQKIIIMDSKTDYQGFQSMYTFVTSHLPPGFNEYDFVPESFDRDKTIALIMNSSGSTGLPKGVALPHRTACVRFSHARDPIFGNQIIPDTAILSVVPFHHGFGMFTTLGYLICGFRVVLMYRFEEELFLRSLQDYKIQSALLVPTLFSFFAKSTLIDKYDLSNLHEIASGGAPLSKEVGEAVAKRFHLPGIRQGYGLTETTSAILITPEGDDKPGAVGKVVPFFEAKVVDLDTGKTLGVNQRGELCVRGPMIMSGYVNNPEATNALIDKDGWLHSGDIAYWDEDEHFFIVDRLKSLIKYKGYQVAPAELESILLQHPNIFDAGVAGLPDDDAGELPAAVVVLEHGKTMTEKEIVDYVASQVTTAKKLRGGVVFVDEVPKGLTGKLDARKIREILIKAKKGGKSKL
A549 tox-2: Nrf2 qHTS screen for inhibitors: A549 ARE-Fluc Cytotoxicity Counterscreen for Hit Validation; shares compounds with Nrf2 inh; A549 ARE-Fluc cells, cytotoxicity counterscreen; 1,400 compounds, 2% hits; Potency, µM (highest dose often 46.1 µM), for inactives: top-dose activity change, negative = cytotoxicity, actives largely listed as inhibitors;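 also: potency is read from the fitted curve at half-maximal effect; cells exposed to compounds for 18 to 24 hours; % is scaled to controls: 0 for no effect and ±100 for the full control effect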
ARE-Fluc inh: Nrf2 qHTS screen for inhibitors: Nrf2 A549 ARE-Fluc Confirmation Assay for Hit Validation; shares compounds with Nrf2 inh; AID 720524, 2013; Potency, µM (highest dose often 46.1 µM), for the others: at the highest dose activity change, negative = inhibition, actives largely listed as inhibitors; A549 ARE-firefly luciferase reporter, luminescence; 1,400 compounds, 74% hits; also: potency is read from the fitted curve at half-maximal effect; % is scaled to controls: 0 for no effect and ±100 for the full control effect; nearly all actives have a fitted effect of over 65% in size
* hit, by the source's call; ? = inconclusive; nt = not tested or not shown. Only some compounds are listed: those with a hit (about 3.7% of all), similar ones and a draw of the others. Unless noted, calls follow the shape of the dose curve; as a rule, active = well fitted curve in the direction sought with a large enough effect; inconclusive = small, poorly fitted or top-dose-only effect, or another doubt; inactive = no such curve, though single readings can be large; an effect the other way counts as inactive or inconclusive.

SMILES	A549 tox-1	Nrf2 ARE act	IL-2 act	miR-21 act	Nrf2 inh	ClpP mod	FLuc counter 3	A549 tox-2	ARE-Fluc inh
O=C(Nc1ccc(OC(=O)N2CCCC2)cc1)N1CCOCC1	3.3%	-0.3%	-3.0	1.3%	5.5%	-0.9%	nt	nt	nt
C=C1C(=O)O[C@@H]2C[C@@H](C)[C@@H]3C=CC(=O)[C@@]3(C)[C@@H](OC(=O)CC(=O)O[C@H]3[C@@H]4C(=C)C(=O)O[C@@H]4C[C@@H](C)[C@@H]4C=CC(=O)[C@]43C)[C@H]12	14.6µM*	-2.8%	0.4	?	2.59µM*	2.1%	?	2.91µM*	2.06µM*
COc1ccc(Nc2c(-c3cc(Br)ccc3O)nc3ncccn23)cc1OC	-18.4%	11.0%	nt	0.8%	?	-0.6%	nt	nt	nt
Cc1cc(OC(=O)c2cccs2)c2c3c(c(=O)oc2c1)CCCC3	0.3%	-0.6%	-2.7	-4.7%	8.6%	-2.7%	nt	nt	nt
NC(=O)c1ccc(N=Cc2c(O)n(Cc3ccco3)c(=O)[nH]c2=O)cc1	7.1%	-1.4%	1.5	2.3%	10.9%	-6.1%	nt	nt	nt
C[C@]12CC[C@H](O)C[C@H]1CCC1C2CC[C@]2(C)[C@@H](c3ccc(=O)oc3)C[C@H]3O[C@]132 (stereo not given in full)	nt	nt	nt	nt	nt	0.0%	-1.8%	?	1.46µM*
C[C@H]1[C@@H](OS(=O)(=O)O)C[C@@H]2C[C@H]([C@@H](O)c3cc(=O)[nH]c(=O)[nH]3)NC3=NC[C@H]1N32	-29.5%	-2.9%	-0.8	nt	0.651µM*	-1.1%	2.3%	nt	0.231µM*
CC(=O)OC1CC(OC2C(O)CC(OC3C(O)CC(OC4CCC5(C)C(CCC6C5CC(O)C5(C)C(C7=CC(=O)OC7)CCC65O)C4)OC3C)OC2C)OC(C)C1OC1OC(CO)C(O)C(O)C1O (stereo not given)	?	-3.4%	0.1	nt	0.13µM*	1.0%	0.6%	?	0.164µM*
S=P(c1ccccc1)(c1ccccc1)c1c[nH]c2ccccc12	5.6%	nt	nt	nt	-5.2%	nt	nt	nt	nt
CCc1nn2c(=O)cc(N3CCN(C)CC3)nc2s1	-2.1%	nt	nt	nt	7.7%	nt	nt	nt	nt
NC(=O)c1cn(C2OC(CO)C(O)C2O)c2ncnc(N)c12 (stereo not given)	?	-1.9%	-0.6	28.5%	0.461µM*	1.2%	2.0%	?	0.82µM*
O=C(N/N=C\c1ccc(COc2ccc([N+](=O)[O-])cc2)o1)c1cccc(Cl)c1	-13.4%	2.4%	-2.2	-9.0%	?	-3.1%	nt	nt	nt
O=C(O)c1cccc2nc3ccccc3nc12	-20.9%	-0.6%	0.5	0.5%	2.31µM*	1.3%	0.9%	-29.0%	3.26µM*
CSc1ccccc1NC(=O)CN(C)CC(=O)c1[nH]c(C)c(C(C)=O)c1C	-8.5%	0.7%	-1.0	nt	?	-1.1%	nt	nt	nt
C[C@@H]1O[C@@H](O[C@@H]2C=C3CC[C@@H]4[C@@H](CC[C@]5(C)[C@H](c6ccc(=O)oc6)CC[C@@]45O)[C@@]3(C)CC2)[C@H](O)[C@H](O)[C@H]1O	nt	nt	nt	nt	nt	0.0%	1.6%	?	0.0103µM*
C=C1C(=O)O[C@@H]2C[C@@H](C)[C@@H]3C4OC4C(=O)[C@@]3(C)[C@@H](O)[C@H]12 (stereo not given in full)	?	-3.3%	-0.9	?	?	-3.7%	nt	nt	nt
CC1Oc2cc3c(-c4c(O)cc(O)c5c(O)c6c(cc45)OC(C)C(C)C6=O)c(O)cc(O)c3c(O)c2C(=O)C1C (stereo not given)	?	0.1%	-0.7	?	4.61µM*	0.4%	0.6%	-17.5%	9.2µM*
Cc1cc([N+](=O)[O-])c2ccccc2[n+]1[O-]	?	-2.3%	-1.0	?	4.11µM*	0.6%	-21.4%	-7.9%	6.51µM*
Cc1ccc2c(C)c3ccc4ccccc4c3c[n+]2c1	?	-1.7%	-0.2	nt	2.59µM*	8.4%	-0.8%	-28.7%	5.8µM*
COC(=O)C1=C(c2ccc(-c3ccccc3)c(F)c2)C[C@@H]2CC[C@H]1N2C(=O)N1CCC(O)CC1	-1.3%	4.0%	-0.8	nt	?	-0.7%	nt	nt	nt
CC12CCC(O)CC1CCC1C2CCC2(C)C(C3=CC(=O)OC3)CCC12O (stereo not given)	?	-1.5%	-0.3	nt	0.411µM*	1.2%	1.3%	?	0.259µM*
COC(=O)C1=C(c2ccc(-c3ccccc3)c(F)c2)C[C@@H]2CC[C@H]1N2C(=O)N1CCCCC1	-20.8%	3.8%	-0.6	nt	?	-10.5%	nt	nt	nt
Nc1c(C(=O)Nc2ccc(OC(F)(F)F)cc2)sc2nc3c(cc12)N1CCC3CC1	-13.2%	0.6%	nt	?	6.51µM*	4.1%	-1.9%	-15.2%	nt
COc1cc2cc(C(=O)N3CC(COS(C)(=O)=O)c4ccc(O)cc43)[nH]c2c(OC)c1OC (stereo not given)	?	-2.3%	-7.1	nt	0.058µM*	2.3%	-18.9%	?	?
O=C(Nc1ccc(OC(=O)N2CCCCC2)cc1)N1CCOCC1	-2.7%	-2.5%	-1.8	-13.6%	9.2µM*	nt	-9.7%	-5.4%	5.17µM*
COC(=O)C1=C(c2cccc(OCc3ccccc3)c2)C[C@@H]2CC[C@H]1N2C(=O)NCc1cc(C)oc1C(F)(F)F	-11.3%	2.5%	-1.3	nt	?	-1.3%	2.6%	-16.6%	?
